# An excerpt weighted towards active compounds, which were near 12% of everything screened.
# JMJD2A Tudor = blocks the human JMJD2A Tudor domain. 4.4% of 390,000 active. O75164. Potency, µM (titrated, usually from 114 µM), without a hit: at the highest dose activity change, negative = inhibition, usual class: inhibitors. AlphaScreen JMJD2A-Tudor / H3K4me3 peptide binding. AID 504339; also: % is scaled to controls: 0 for no effect and ±100 for the full control effect; nearly all actives have a fitted effect of over 50% in size
# G9a inh = G9a (human) methyltransferase inhibition | Q96KQ7 | G9a H3K9 monomethylation, AlphaScreen, 2 h | Potency, µM (doses to about 102 µM), for inactives: at the top dose activity, negative = inhibition, actives largely listed as inhibitors | 8.8% of 350,000 active | AID 504332; also: % is scaled to controls: 0 for no effect and ±100 for the full control effect; nearly all actives have a fitted effect of over 75% in size
# Target sequence (Q96KQ7 913-1193 limits assumed): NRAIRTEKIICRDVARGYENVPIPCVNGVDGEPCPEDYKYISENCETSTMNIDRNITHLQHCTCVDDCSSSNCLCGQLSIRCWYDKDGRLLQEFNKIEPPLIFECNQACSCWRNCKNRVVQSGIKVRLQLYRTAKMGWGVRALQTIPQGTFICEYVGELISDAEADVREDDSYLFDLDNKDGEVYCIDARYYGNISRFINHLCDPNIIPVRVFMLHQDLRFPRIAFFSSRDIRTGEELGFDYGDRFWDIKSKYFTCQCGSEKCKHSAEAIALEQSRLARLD
#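 G9a (20 nM) preincubated 15 min RT with compounds, then 500 nM biotinylated H3K9 peptide and 20 uM SAM added; 2 h RT reaction. Monomethyl-H3K9 product detected by AlphaScreen with anti-H3K9me1 antibody, streptavidin donor and anti-rabbit IgG acceptor beads.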
# Sfp inh = inhibitors of Bacillus subtilis Sfp phosphopantetheinyl transferase; Q9F4F7; Biochemical Sfp PPTase activity, qHTS; Potency, µM, for inactives: largest response in the series, negative = inhibition, most hits filed as inhibitors; 3.5% of 310,000 active; AID 1490;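 also: the enzyme is Sfp with the accession as filed and its product quenches rhodamine fluorescence; 0% = enzyme reaction without inhibitor and -100% = no enzyme wells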
#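 Sfp 15 nM + cpd, 15 min RT; start w/ rhodamine-CoA 5 uM, BHQ-2-YbbR 12.5 uM (final); 50 mM Hepes pH 7.6, 10 mM MgCl2, 0.01% NP-40, 0.01% BSA; read 525/598 nm at 0 and 30 min.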
# BAZ2B block = BAZ2B (human) inhibition; Q9UIF8; AlphaScreen BAZ2B-H3K14Ac peptide displacement; Potency, µM (doses to about 114 µM), for the others: top-dose activity change, negative = inhibition, hits mostly inhibitors; 4.4% of 360,000 active; AID 504333; also: % is scaled to controls: 0 for no effect and ±100 for the full control effect; nearly all actives have a fitted effect of over 60% in size
#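 Multi-concentration screen (max 110 uM) measuring displacement of acetylated histone H3 peptide from BAZ2B by AlphaScreen, using 50 nM protein, 50 nM peptide and 10 ug/mL streptavidin donor plus Ni-chelate acceptor beads.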
# HP1b binding inh = HP1-beta chromodomain-methylated histone interaction inhibition | P83916 | AlphaScreen HP1-beta / biotin-H3K9me3 peptide binding | Potency, µM (doses to about 114 µM), inactives show at the highest dose activity change, negative = inhibition, most hits filed as inhibitors | 0.56% of 390,000 active | AID 540317; also: nearly all actives have a fitted effect of over 70% in size
# Target sequence (P83916 whole entry, looked up): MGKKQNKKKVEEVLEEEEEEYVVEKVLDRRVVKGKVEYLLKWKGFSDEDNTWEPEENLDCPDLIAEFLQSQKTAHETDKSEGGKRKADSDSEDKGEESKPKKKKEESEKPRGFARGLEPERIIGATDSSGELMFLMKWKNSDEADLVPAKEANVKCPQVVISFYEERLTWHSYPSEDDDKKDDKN
#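 Compound inhibition of the preformed complex between 50 nM HP1-beta and 50 nM biotinylated H3K9me3 peptide was read by AlphaScreen. Buffer was PBS pH 7.4 with 0.01% Tween-20. Incubations ran 30 min at room temperature, with 10 ug/mL donor/acceptor beads.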
# Starred values were filed as active, the others as inactive; u = inconclusive; x = no result shown; [ ] = dose if it differs, or a comment. Calls follow the shape of the dose curve; as a rule, active = well fitted curve in the direction sought with a large enough effect; inconclusive = small, poorly fitted or top-dose-only effect, or another doubt; inactive = no such curve, though single readings can be large; an effect the other way counts as inactive or inconclusive. Potency is read from the fitted curve at half-maximal effect.
SMILES,JMJD2A Tudor,G9a inh,Sfp inh,BAZ2B block,HP1b binding inh
Cc1nn(-c2ccccc2)c(C)c1/C=N/n1c(-c2ccncc2)n[nH]c1=S,u,2.2µM*,-18%,u,11%
CCOc1cc(S(=O)(=O)n2ccnc2)ccc1Cl,6%,u,6%,79µM*,6%
Cc1ccc(-c2c(C#N)c(N)nc3c2CCCCC3)cc1,-10%,14%,11%,6%,39%
CCN(CC)c1ccc(C=C2C(=O)OC3(CCCCC3)OC2=O)cc1,-31%,u,-25%,u,26%
Cc1ccc(F)cc1N=Cc1c(O)c2ccccc2oc1=O,-12%,79µM*,24%,-12%,25%
COc1ccc2c(c1)CC(C(=O)Nc1ccc(OC)cc1OC)CO2 (configuration not stated),-23%,-41%[59 µM],x,-18%,36%[57 µM]
CCOc1ccc(NC(=S)N(CCc2c(C)[nH]c3ccc(C)cc23)Cc2ccco2)cc1,u,71µM*,9%,-6%,-4%
Cc1ccc(-c2[nH]ncc2/C=N/n2c(COc3ccccc3)nc3ccccc3c2=O)cc1,-18%,-2%[59 µM],21%,4%,18%
COc1ccccc1/C=C/c1ccc2cccc(O)c2n1,-32%,8%,0%,-9%,2%
Cc1ccc(-c2ccc(NC(=O)C3C4C=CC(C4)C3C(=O)O)cc2)o1 (configuration not stated),-32%,16µM*,2.2µM*,u,14%
CC(=O)OCc1cc(=O)n2nc(C3CCCCC3)sc2n1,-7%,4%[59 µM],x,-11%,27%
O=C(NNC(=S)NC(=O)c1ccccc1Cl)c1cccc([N+](=O)[O-])c1,-15%,35µM*,17%,3%,-1%
C/C(=C\C(=O)c1ccccc1)Nc1ccc(O)cc1,u,28µM*,-21%,u,-36%
Cc1cccc(CNC(=O)c2ccc(Cn3c(SCc4cccc(F)c4)nc4cccnc43)cc2)c1,4.5µM*,3.2µM*,x,11µM*,u
O=C(CN1CCN(S(=O)(=O)c2ccc(Cl)s2)CC1)N1CCOCC1,-1%,-33%,17%,0%,33%
O=[N+]([O-])c1cc(C(F)(F)F)ccc1NCCCN1CCOCC1,-21%,-6%,13%,u,-10%
O=S1(=O)C2CC3C=CC2(O3)C(OCc2ccc(Cl)c(Cl)c2)C(Cc2ccccc2)N1Cc1ccc(Cl)c(Cl)c1 (configuration not stated),-4%,x,8%,x,34%
CCn1c(Cc2ccccc2)nnc1SCC(=O)Nc1ccc(N)cc1,-24%,50µM*,17%,-25%,24%
Cc1c(/C(O)=C2/C(=O)C(=O)N(Cc3cccnc3)C2c2ccccn2)cnn1-c1ccccc1 (configuration not stated),u,32µM*,1%,50µM*,7%
Cc1ccc(C)c(Nc2c([N+](=O)[O-])cc(C(=O)N3CC(=O)Nc4ccccc43)cc2[N+](=O)[O-])c1,u,18µM*,-1%,25µM*,u
CSc1nnc(C(C)(C)C)c(=O)n1/N=C/c1c(O)ccc2ccccc12,-9%,u,22%,-14%,0%
Cc1ccc2c(c1)S/C(=C\c1cccc[n+]1C)N2CCO,u,u,u,-16%,11%
CC(C)n1cc(/C=N/NC(=O)COc2cccc3cccnc23)c2ccccc21,-30%,45µM*,u,9%,29%
CCc1nnc(N2C(=N)SCC2=O)s1,28µM*,28µM*,50µM*,79µM*,-2%
Cc1c(N=NC2=C(O)CC(C)(C)CC2=O)cc2c(c1[N+](=O)[O-])C(C)(C)CC2(C)C,22µM*,u,23%,u,u
SMILES,JMJD2A Tudor,G9a inh,Sfp inh,BAZ2B block,HP1b binding inh
O=C1CC(c2ccco2)CC(O)=C1C=Nc1cc(Cl)ccc1Cl (configuration not stated),u,7.1µM*,50µM*,50µM*,-6%
COc1cccc2c1C(=O)c1c(O)c3c(c(O)c1C2=O)C[C@@](O)(C(=O)CO)C[C@@H]3O[C@H]1C[C@H](N)[C@H](O)[C@H](C)O1,-13%,22µM*,u,35µM*,16%
Cc1cc(=S)cc(C)n1CCCO,u,4%[2.33 µM],u,-21%,13%
COc1ccc(Cl)cc1NC(=O)NN1CCN(C)CC1,3%,50µM*,5%,50µM*,36%
S=C(NCC1CCCO1)N1CCN(Cc2ccccc2)CC1 (configuration not stated),0.89µM*,16µM*,u,20µM*,20µM*
CC(C)Cc1cc(C(=O)O)n[nH]1,25µM*,-49%[12.7 µM],2%,50µM*,1%
O=C(O)CSc1nc2ccccc2n1Cc1ccccc1,89µM*,6%,24%,4%,-2%
CN1CCN(C(=O)c2ccc(C(F)(F)F)cc2)CC1,0%,u,6%,u,42%
Cc1ccc(NC(=O)Cc2ccc(F)cc2)cc1,4%,20%[12.7 µM],5%,8%,36%
CCCCn1c(N)c(N(CC)C(=O)CSCC(=O)Nc2ccc(OC)cc2)c(=O)[nH]c1=O,4%,50µM*,x,12%,24%
Cc1ccc2[nH]c3c(=O)n(CC(=O)NCCCN4CCN(c5ccc(F)cc5)CC4)ncc3c2c1,-23%,9%[59 µM],11%,-12%,24%
CCOc1cccc(-c2nnc(SCC(=O)Nc3cc(OC)cc(OC)c3)n2N)c1,-10%,2%,-5%,2%,46%
O=C(Nc1nnc(-c2ccc(Cl)cc2)o1)c1ccc(N2C(=O)CCC2=O)cc1,-14%,43%[59 µM],27%,-26%,19%
O=c1c2ccccc2n2c(=S)[nH]nc2n1-c1ccccc1,3.2µM*,5µM*,45µM*,u,u
CN(CC(=O)Nc1cccc(F)c1)C(=O)c1cccc(N2C(=O)CCC2=O)c1,-10%,23%[59 µM],x,14%,18%
COC(=O)c1cc(S(=O)(=O)NCC2CCN(Cc3ccc(C)cc3)CC2)c[nH]1,-11%,11%,25%,-8%,36%
COc1ccc2c(c1)CCc1cn[nH]c1-2,u,-7%,-5%,-18%,7%
